SMILES strings stand for the structures. About 83,000 compounds went through this panel and 20% of them were active in at least one assay; those are over-represented in the sample as a whole.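 Compound tested at a single concentration for 48 hours in 96-well plates; a percent growth value below 10 was scored as active.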 Unmarked numbers belong to inactive results. Calls of active or inactive are those of the source.

The assay relates to IGROV1 ovarian. Description: NCI-60 one-dose screen, 48 h (100 = growth as untreated, 0 = no growth, -100 = all killed). As to conditions: 10 µM unless noted. How it is done: Growth inhibition of the IGROV1 human tumor cell line is measured as a screen for anti-cancer activity. Cells are grown in 96 well plates and exposed to the test compound for 48 hours. Compounds are tested at a single concentration, which is 10^-5 M for most compounds. The reported endpoint is percent growth (GI% or GIPRCNT), where numbers from 0 - 100% represent growth inhibition, and numbers from -100% - 0 represent cell death. For example, a value of 40 represents 60% growth inhibition. A value of 0 means no net growth occurred over the course of the experiment. A value of -40 indicates 40% of cells at the beginning of the experiment died by the end of the experiment. A value of -100 means all cells are dead at the end of the experiment.
NCI-60 Human Tumor Cell Lines Screen was performed using the standard one-dose NCI protocol, which is described in more detail at https://dtp.cancer.gov/discovery_development/nci-60/default.htm.
Compounds with GIPRCNT values below 10 were considered active. Activity score was based on GIPRCNT using the following formula: […]
Score is 0 for GIPRCNT values of 100 or above, 50 for GIPRCNT values of 0, and 100 for GIPRCNT values of -100.
`O=C(COc1ccc(/C=C2\C(=O)Nc3ccc(F)cc32)cc1)Nc1ccccc1`: the growth is 109%. For the compound `COc1ccc(/C=N/NC(=O)c2c(N)nn(C)c2Nc2ccccc2)cc1`, the growth was 39.6%. Take `N#CC1=C2NCCCNc3oc(nc3C#N)Cc3ccccc3CC(=N1)O2`: the growth is 93.4%. With `CCOC(=O)Nc1ccc2c(ccn2C(=O)c2cccc(F)c2)c1`, the growth was 45.4%. As for `CCOC(=O)c1cccnc1Nc1ccc(NC(=O)Nc2ccc(Cl)c(C(F)(F)F)c2)cc1`, the growth was 29.9%.

Turning to `Cn1cc(-c2nn3cc(-c4ccncc4)nc3s2)c2cc(F)ccc21`, the growth is 64.9%. As for `O=C1CSC(c2cn(-c3ccccc3)nc2-c2ccc(Cl)cc2)N1c1ccccc1` (stereo not given), the growth was 114%.

For `CC(C)NC(=O)c1cc(-c2ccc(NC(=O)Nc3ccc(F)c(C(F)(F)F)c3)cc2)nc2cccnc12`, the growth was 110%.

Consider `CN1CCN(Cc2ccc(NC(=O)c3cncc(C#Cc4cnc5ccc(OCC(F)F)nn45)c3)cc2C(F)(F)F)CC1`, for which the growth is -53.8% (active).

`Cc1ncn(-c2ccc(/C=N/Nc3ccnc4cc(Cl)ccc34)cc2)c1C`: the growth is 61.7%. In the case of `Cc1csc(/N=C(N)/N=C(\N)c2cccs2)n1` it was 101%; in that of `O=C(/C=C/c1ccc(Cl)c(Cl)c1)Nc1ncc(Cc2ccc(Cl)c(Cl)c2)s1`, 60.6%; in that of `Brc1cccc(-c2cc(-c3cnc4c(c3)OCCO4)n[nH]2)c1`, 45%. Regarding `C=C1CCc2nc(SCC(=O)O)ccc2N1`, the growth is 104%. Then `COc1ccc2c(c1)C=CC1(O2)Oc2ccc(OC)cc2C=C1C` (stereo not given), with 24.5%; and `O=C(CN1CCN(c2cc(=O)[nH]c3ccc(F)cc23)CC1)N(c1ccccc1)c1ccccc1`, with 99.8%. Turning to `CN(C)S(=O)(=O)c1ccc(-c2nc(C(Cl)Cl)nc3cc(-c4ccc(F)cc4)nn23)cc1`, the growth was 0.61% (active). On to `Cc1csc(/N=C(N)/N=C(\N)c2cccc(C#N)c2)n1`, for which the growth is 77.7%. With `Cc1ccc(C(=O)Nc2ccc(CNCCN3CCOCC3)c(C(F)(F)F)c2)cc1C#Cc1cnc2cccnn12`, the growth is 10.6%.

As for `Cc1ccccc1NC(=O)Nc1nc2ccc([N+](=O)[O-])cc2s1`, the growth was 22.6%. Take `N#Cc1c(-c2cccs2)cc(-c2cnccn2)nc1SCC(=O)N/N=C/c1ccccc1`: the growth was 61.9%. Then `O=S(=O)(NCCCNc1nccc(-c2[nH]c(-c3ccccc3)nc2-c2ccc(F)c(O)c2)n1)c1cccc2ccccc12`, with 58.3%; and `O=c1oc2ccc(-c3ccc(F)cc3F)cc2c(=O)n1-c1ccc(Br)cc1F`, with 58.3%; and `O=C1/C(=C/C=C/c2ccco2)SC(=S)N1Cc1ccccc1`, with 92.9%. For the compound `CNC(=O)Nc1ccc(Nc2cc(-c3ccc(-n4cccn4)cc3)[nH]n2)c(C)c1`, the growth was 108%. `Cc1cc(Br)ccc1-n1cc(C#N)c(N)c1C(=O)c1ccc(Br)cc1`: the growth was 110%.

For `CCNC(=O)Oc1ccc(/C(=C(/C)c2ccc(Cl)cc2)c2ccc(OCCN3CCCCCC3)cc2)cc1`, the growth was 49.5%. Regarding `CC1=C(SCC(=O)OCCCCCC(C)C)C(=O)c2ccccc2C1=O`, the growth was 79.8%. For `COc1cc2cc(Oc3ccc(NC(=O)c4cc(C(F)(F)F)cc(C(F)(F)F)c4)cc3)c(C)nc2cc1OCCN1CCOCC1`, the growth was 85.6%. In the case of `CN1CCN(c2ccc(Nc3nc(NCCCNS(=O)(=O)c4cccc5ccccc45)c4sccc4n3)cc2)CC1`, the growth was 6.32% (active). For the compound `O=C(N/N=C/c1cc2ccccc2nc1Cl)c1cc(-c2nc3ccccc3[nH]2)nc2ccccc12`, the growth was 87.5%. As for `O=C(/C=C/c1cccc(Br)c1)c1cccc(OCCCCOc2cccc(C(=O)/C=C/c3cccc(Br)c3)c2)c1`, the growth was 101%. On to `C/C(CC1(O)C(=O)Nc2ccccc21)=N\O` (stereo not given), for which the growth is 97.9%. Turning to `COc1ccc(C(=NNS(=O)(=O)c2ccc(C)cc2)c2ccccc2)cc1OC`, the growth is 90.8%. Then `CCN(CC)S(=O)(=O)c1ccc(-c2nc(C(Cl)Cl)nc3cc(C)nn23)cc1`, with 12%; and `N#C/C(=C\c1cccc2c1OCO2)C(=O)Nc1sc2c(c1C#N)CCCC2`, with 100%. In the case of `Brc1cc(-c2cc(-c3ccc4c(c3)OCCO4)[nH]n2)cs1` it was 50.8%; in that of `CC[C@]12CC(C(=O)OC)=C3Nc4ccccc4[C@@]34CCN(C14)[C@@H]1c3cc4c(cc3O[C@@H]1[C@H]2O)NC1=C(C(=O)OC)C[C@@]2(CC)C3N(CC[C@@]143)C[C@H]1O[C@H]12` (stereo not given in full), 15.9%. On to `NC(=O)c1c(NC(=O)c2ccc(C(F)(F)F)cc2)sc2c1CCC(=O)C2`, for which the growth was 16.2%. Consider `CCOC(=O)c1c(N)c(C#N)cn1Cc1ccc(Cl)cc1Cl`, for which the growth was 63.3%.

(Values after PubChem BioAssay (NCI).)
